Here are results for eight molecules from the supplement of paper PMC10105736.

What all share (experiment): MAPPIT interaction score (arbitrary units); higher = stronger binary interaction signal, active = hit call of the paper
One assay has as its target CG2852. Particulars: pair source set: Lit-BM-16.
A further assay deals with CG2991. Particulars: MAPPIT configuration: N-N; pair source set: RRS.
The target in another assay is CG32425. Particulars: MAPPIT configuration: N-C; pair source set: screen_3.
In another assay the target is CG5327. Conditions: MAPPIT configuration: N-C; pair source set: screen_3.
In the next assay the target is CG30349. Conditions: MAPPIT configuration: N-N; pair source set: Curagen_low_conf.
The target of the next assay is CG2772. Conditions: pair source set: RRS.
In a further assay the target is CG31121. Conditions: MAPPIT configuration: N-N; pair source set: Curagen_high_conf.
Another assay concerns the target CG30472. Particulars: pair source set: RRS.
Another assay has as its target CG31600. Particulars: MAPPIT configuration: N-C; pair source set: screen_4.

Values without a mark were called inactive.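 Rule for the calls: active = MAPPIT score above the 99th percentile of random reference set scores in the same batch; inactive = at or below it.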
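Note: HEK293T cells with Epo stimulation, STAT-responsive firefly luciferase reporter, fold induction versus unstimulated cells divided by the larger fold induction of two negative controls lacking either bait or prey.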

B1: Pdi (protein)
chain: MKFLICALFLAASYVAASAEAEVKVEEGVLVATVDNFKQLIADNEFVLVEFYAPWCGHCKALAPEYAKAAQQLAEKESPIKLAKVDATVEGELAEQYAVRGYPTLKFFRSGSPVEYSGGRQAADIIAWVTKKTGPPAKDLTSVADAEQFLKDNEIAIIGFFKDLESEEAKTFTKVANALDSFVFGVSSNADVIAKYEAKDNGVVLFKPFDDKKSVFEGELNEENLKKFAQVQSLPLIVDFNHESASKIFGGSIKSHLLFFVSREGGHIEKYVDPLKEIAKKYRDDILFVTISSDEEDHTRIFEFFGMNKEEVPTIRLIKLEEDMAKYKPESDDLSAETIEAFLKKFLDGKLKQHLLSQELPEDWDKNPVKVLVSSNFESVALDKSKSVLVEFYAPWCGHCKQLAPIYDQLAEKYKDNEDIVIAKMDSTANELESIKISSFPTIKYFRKEDNKVIDFNLDRTLDDFVKFLDANGEVADSEPVEETEEEEEAPKKDEL
For B1, the figures for the MAPPIT interaction score with CG2852 (MAPPIT configuration: N-C) and in the assay with CG2852 (MAPPIT configuration: N-N) were -0.281 and 1.74, respectively.

B2: wda (protein)
chain: MSLPSASNHAHAASPVYSNSNNNKSSASSKKTSSKNDLLRCAVGLLLKQKNYVSNERFRRSDFLLLQNKQQFAVNKMLDTDLHGGNSFTFSNVQVITNNQHTVDQQFGRFSQFVEAQAEPLRLEMKRFYGPMLCHFYLDLLKAREPRGAVELLRKYAHLVAPVDMYDAPPPTKINGCSTTANESTFNIRFAKEAQDTGDTELDYFMRLVQTLSGYTRLEAAESDDTVAHFRSSKYELHTTAVVVNRICAYLQRRGHVLIMNLLYTWLHVHIVENEQRAFSEDHLLGLTDDLEGEDGEDDVVSKPAVTLNTRGDIRPSKSLTEKSNRKRPAEEPNIMLETDIKQEVETDESAELSKLQLNIDACLDTLKSATEQILKSQVELPRFLRISERSRGLTSAHLDPSECHMLAGFDNSAVQLWQLNQSYCRGKSFYRRYPQKRCPWELNNCANQEEETDEDSSDEDVKCSEEERRERNRARHCKYADNSYNEYGGFQLRGHTKGVTDVRFSAHYPLMYSVSKDATMRCWRAHNLHCAAIYRSHNYPIWCLDESPVGQYVVTGSKDLSARLWSLEKEHALIIYAGHTQDVECVAFHPNGNYIATGSADHSVRLWCATSGKLMRVFADCRQAVTQLAFSPDGKMLAAAGEETKVRIFDLAAGAQLAELKDHSASISSLSWSTHNRHLATACSDGTLRLWDIKKLSPMSDNSSAGSSSSATTNRVLTVNSSCQRLVDVFYGTSKTLYCIGT
For B2, in the assay with CG2991, the MAPPIT interaction score was -0.317.

B3: hth (protein)
chain: MAQPRYDDGLHGYGMDSGAAAAAMYDPHAGHRPPGLQGLPSHHSPHMTHAAAAAATVGMHGYHSGAGGHGTPSHVSPVGNHLMGAIPEVHKRDKDAIYEHPLFPLLALIFEKCELATCTPREPGVQGGDVCSSESFNEDIAMFSKQIRSQKPYYTADPEVDSLMVQAIQVLRFHLLELEKVHELCDNFCHRYISCLKGKMPIDLVIDERDTTKPPELGSANGEGRSNADSTSHTDGASTPDVRPPSSSLSYGGAMNDDARSPGAGSTPGPLSQQPPALDTSDPDGKFLSSLNPSELTYDGRWCRREWSSPADARNADASRRLYSSVFLGSPDNFGTSASGDASNASIGSGEGTGEEDDDASGKKNQKKRGIFPKVATNILRAWLFQHLTHPYPSEDQKKQLAQDTGLTILQVNNWFINARRRIVQPMIDQSNRAVYTPHPGPSGYGHDAMGYMMDSQAHMMHRPPGDPGFHQGYPHYPPAEYYGQHL
With B3, the MAPPIT interaction score with CG32425 is 3.41; in the assay with CG5327, 3.17.

B4: kdn (protein)
chain: MSLYRISARKLSEAQKLPNVGAYVRMIAADGKSLRDVLAAKVPQEQERVKNFRKQHGATKMGETTIDMMYGGMRGIKALVTETSVLDADEGIRFRGLSIPECQKVLPAADGGTEPLPEGLFWLLLTGEVPTKSQVQQLSREWAERAALPQHVVTMLNNMPTTLHPMSQFAAAVTALNHDSKFAKAYSDGVHKSKYWEYVYEDSMDLIAKLPVVAATIYCNTYRGGKGSRSIDSSLDWSANFVKMLGYDNAPFTELMRLYLTIHSDHEGGNVSAHTVHLVGSALSDPYLSFAAGLNGLAGPLHGLANQEVLVWLRKLQKEAGNNPSEEQLKEYIWKTLKSGQVVPGYGHAVLRKTDPRYTCQREFALKHLPEDETFQLVSKIYKVVPPILTETGKVKNPWPNVDAHSGVLLQYYGMKEMNYYTVLFGVSRALGVLASLVWDRALGLPIERPKSFSTDLLVKMVQK
In the case of B4, the MAPPIT interaction score with CG30349 is 0.214.

B5: okr (protein)
chain: MRRSLAPSQRGPLRPESRHSFTPPLLKKNKRSCQQELEREQELDRRRLGALRDASNTSELPLPIRFTANSEYELAIAKVLARKFKVPMDNYVPDYGGKRVLGVRRCISRRPLHDPMACNALVLFHPPAYTEHERMGMDPTKVLVHVVVDPLLSNILRPHQREGVRFMYECVEGKRGNFNGCIMADEMGLGKTLQCVTLVWTLLRQGPECKPTINKAIVVSPSSLVKNWEKEFTKWLHGRLLCLPMEGGTKENTIRALEQFSMTSARLGTPVLLISYETFRIYAEILCKYEVGMVICDEGHRLKNSDNLTYQALMGLKTKRRVLLSGTPIQNDLTEYYSLVNFVNPEMLGTAAVFKRNFESAILRGQNTDSTEQERQRAIEKTQELIGLVDQCIIRRTNQILTKYLPVKFEMVICAKLTAIQLELYTNFLKSDQVRRSLADCNEKASLTALADITTLKKICSHPDLIYEKLTAREKGFENSQNVLPSNYKPKDLNPELSGKFMLLDFMLAAIRAEGNDKVVLISNYTQTLDLFEQLARKRKYGFVRLDGTMSIKKRSKVVDRFNDPESDSFLFMLSSKAGGCGLNLIGANRLFMFDPDWNPANDEQAMARVWRDGQKKPCYIYRLVASGSIEEKILQRQTHKKSLSSTIIDNNESAEKHFTRDDLKDLFTFDANILSDTHDKLKCKRCVQNIQMKPPPEDTDCTSHLSQWYHCSNNRGLPDNILAQAWMDCKCVSFVFHHRSQAQEIVPSAEEEATDQPEEKPESRKRSSTPASDDSADEDFRGF
Turning to B5, the MAPPIT interaction score with CG2772 (MAPPIT configuration: N-C) is -0.364; with CG2772 (MAPPIT configuration: N-N), -0.357.

B6: Hsc70-5 (protein)
chain: MLRVPKFLPRLARQAGVVPSHMSGASSMFRNLPGASNGISSQLRYKSGEVKGAVIGIDLGTTNSCLAVMEGKQAKVIENAEGARTTPSHVAFTKDGERLVGMPAKRQAVTNSANTFYATKRLIGRRFDDPEVKKDITNLSYKVVKASNGDAWVSSTDGKVYSPSQIGAFILMKMKETAEAYLNTPVKNAVVTVPAYFNDSQRQATKDAGQIAGLNVLRVINEPTAAALAYGMDKTEDKIIAVYDLGGGTFDISILEIQKGVFEVKSTNGDTLLGGEDFDNHIVNFLVAEFKKDSGIDIRKDNIAMQRLKEAAEKAKCELSSSQQTDINLPYLTMDAAGPQHMNLKLTRSKLESLVGDLIKRTIQPCQKALSDAEVSKSEIGEVLLVGGMTRMPKVQSTVQELFGRQPSRSVNPDEAVAVGAAVQGGVLAGDVTDVLLLDVTPLSLGIETLGGVFTRLISRNTTIPTKKSQVFSTASDGQTQVEIKVHQGEREMANDNKLLGSFTLVGIPPAPRGVPQIEVVFDIDANGIVHVSAKDKGTGKEQQIVIQSSGGLSKDEIENMIKKAEEYATADKQKRELIEIVNQGESIVHDTETKMEEFKSQLPAEECEKLKKEIADLRTLLANKETADLEEVRKATSSLQQSSLKLFELAYKKMSAERESNAGAGSSDSSSSSDTSGEAKKEEKN
For the molecule B6, the MAPPIT interaction score in the assay with CG31121 was 0.0518.

B7: Or43b (protein)
chain: MFGHFKLVYPAPISEPIQSRDSNAYMMETLRNSGLNLKNDFGIGRKIWRVFSFTYNMVILPVSFPINYVIHLAEFPPELLLQSLQLCLNTWCFALKFFTLIVYTHRLELANKHFDELDKYCVKPAEKRKVRDMVATITRLYLTFVVVYVLYATSTLLDGLLHHRVPYNTYYPFINWRVDRTQMYIQSFLEYFTVGYAIYVATATDSYPVIYVAALRTHILLLKDRIIYLGDPSNEGSSDPSYMFKSLVDCIKAHRTMLNFCDAIQPIISGTIFAQFIICGSILGIIMINMVLFADQSTRFGIVIYVMAVLLQTFPLCFYCNAIVDDCKELAHALFHSAWWVQDKRYQRTVIQFLQKLQQPMTFTAMNIFNINLATNINVAKFAFTVYAIASGMNLDQKLSIKE
Regarding B7, the figures for the MAPPIT interaction score with CG30472 (MAPPIT configuration: N-C) and in the assay with CG30472 (MAPPIT configuration: N-N) were 0.0282 and 0.0958, respectively.

B8: zetaTry (protein)
chain: MSSSWIVGLLAFLVSLVALTQGLPLLEDLDEKSVPDGRIVGGYATDIAQVPYQISLRYKGITTPENPFRHRCGGSIFNETTIVTAAHCVIGTVASQYKVVAGTNFQTGSDGVITNVKEIVMHEGYYSGAAYNNDIAILFVDPPLPLNNFTIKAIKLALEQPIEGTVSKVSGWGTTSPGGYSSNQLLAVDVPIVSNELCDQDYEDFGDETYRITSAMLCAGKRGVGGADACQGDSGGPLAVRDELYGVVSWGNSCALPNYPGVYANVAYLRPWIDAVLAGL
With B8, the MAPPIT interaction score with CG31600 is 0.866.
